Data taken from PubChem BioAssay (EPA / NIEHS).
Results filed as inconclusive are left out. The source made the active and inactive calls. Rule for the calls: active = hit-call score of the fitted dose curve at least 0.9, where 1 is the maximum; inconclusive = response in the unintended direction; inactive = score below 0.9.

These molecules were tested against Cellular tumor antigen p53 (Homo sapiens) (UniProt P04637) (assay: TOX21_p53_BLA_p4_ratio: Tox21 HCT-116 p53 Agonism Beta-lactamase Assay, Ratio, Phase 4 (AID 2283601)).
Procedure, shortened: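 HCT-116 p53 beta-lactamase reporter cells (4000/well) preincubated 5 h, then compound (217-fold dilution of DMSO stock) for 16 h at 37C. CCF4-AM substrate added 2 h at room temperature; 460/530 nm emission ratio fitted upward versus DMSO.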

Chain of Cellular tumor antigen p53 (Homo sapiens) (P04637 whole entry, looked up): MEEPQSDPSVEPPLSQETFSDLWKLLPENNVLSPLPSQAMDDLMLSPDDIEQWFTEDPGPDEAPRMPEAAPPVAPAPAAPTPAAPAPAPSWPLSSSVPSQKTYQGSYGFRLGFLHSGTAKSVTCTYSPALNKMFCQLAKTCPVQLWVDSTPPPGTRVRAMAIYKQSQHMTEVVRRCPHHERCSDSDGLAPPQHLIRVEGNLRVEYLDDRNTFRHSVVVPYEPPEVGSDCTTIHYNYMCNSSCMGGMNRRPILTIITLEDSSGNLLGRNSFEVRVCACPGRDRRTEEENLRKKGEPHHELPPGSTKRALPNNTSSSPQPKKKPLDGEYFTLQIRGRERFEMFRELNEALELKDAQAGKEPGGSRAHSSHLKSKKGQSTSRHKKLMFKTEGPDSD

Row | SMILES | outcome | AC50
1 | C[N+](C)(C)CCCCCCCCCC[N+](C)(C)C | inactive | –
2 | CCN(CC)CCNC(=O)c1cc(Br)c(N)cc1OC | inactive | –
3 | CCC(C)(C)OC(=O)N[C@@H](Cc1c[nH]c2ccccc12)C(=O)N[C@@H](CCSC)C(=O)N[C@@H](CC(=O)O)C(=O)N[C@@H](Cc1ccccc1)C(N)=O | inactive | –
4 | O=C(O)c1ccc(NC2OC[C@@H](O)[C@H](O)[C@H]2O)cc1 (stereo partly specified) | inactive | –
5 | OCCN1CCN(CCCN2c3ccccc3C=Cc3ccccc32)CC1 | inactive | –
6 | CNC(=O)C[C@@H](N)C(=O)N[C@@H](C(=O)N[C@@H]1C(=O)N2[C@@H]1SC(C)(C)[C@@H]2C(=O)O)c1ccc(O)cc1 | inactive | –
7 | OCC(S)CS (stereo unspecified) | inactive | –
8 | CN(C)CCc1c[nH]c2ccc(Cn3cncn3)cc12 | inactive | –
9 | COc1cc([C@H]2Oc3cc([C@H]4Oc5cc(O)cc(O)c5C(=O)[C@@H]4O)ccc3O[C@@H]2CO)ccc1O | – | 87.1 µM (active)
10 | N=C(N)N | inactive | –
11 | CCCCCCCN | inactive | –
12 | O=C(O)c1cc(=O)c2ccccc2o1 | inactive | –
13 | NO | inactive | –
14 | CCCCOC(=O)CO | inactive | –
15 | Cn1cc(S(C)=O)c(=O)c2ccc(F)cc21 (stereo unspecified) | inactive | –
16 | NC/C=C/C(=O)O | inactive | –
